The full data set covers some 7,900 targets. This sample favours those with a hit. About 0.6% of all pairs of compound and target were hits.
Experiments:
Assay in all cases: log2 fold change, soluble protein after heating vs DMSO (PISA); higher = thermal stabilisation; K562 cells, 10 uM, 30 min; active = over 0.2 and 3.5 SD of the protein, either way, in both replicates (recomputed)
[1] = compound: CC1=C(C=C(C=C1)NC(=O)C2=CC(=CC=C2)C(C)(C)C#N)NC3=CC4=C(C=C3)N=CN(C4=O)C
Procedure, shortened: (§1)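 Aliquots of K562 cells (2×10^6 cells/mL) treated with 10 μM compound for 30 min were heated for 3 min over 48°C-58°C. After pooling and extraction in PBS with 0.5% NP-40 at 4°C, soluble protein from a 21,000xg, 90 min spin was quantified by TMTpro 16plex LC-MS/MS with channel sums equalised. Thermal stability is expressed against control samples, from duplicates, as a log2 fold change.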

[2] = compound: CC1=C(C=C(C=C1)NC(=O)C2=CC(=CC=C2)N(C)C)NC(=O)C3=CC=C(C=C3)O
Procedure, shortened: as §1

[3] = compound: CC1=CC=C(C=C1)SC2=C3C=C(SC3=CN=C2)C(=O)N
Procedure, shortened: as §1

[4] = compound: CC1=NC(=CC=C1)C2=C(N=C(N2)C(C)(C)C)C3=CC4=NC=CN=C4C=C3
Procedure, shortened: as §1

[5] = compound: CCCCN(Cc1ccc(C(=O)NO)cc1)C(=O)Nc1ccccc1 [Nexturastat A]
Procedure, shortened: as §1

[6] = compound: CCCS(=O)(=O)Nc1ccc(F)c(C(=O)c2c[nH]c3ncc(-c4ccc(Cl)cc4)cc23)c1F [vemurafenib]
Procedure, shortened: as §1

[7] = compound: CCCS(=O)(=O)Nc1ccc(F)c(C(=O)c2c[nH]c3ncc(Cl)cc23)c1F
Procedure, shortened: as §1

[8] = compound: CCCc1cc(C)[nH]c(=O)c1CNC(=O)c1cc(-c2ccnc(N3CCN(C)CC3)c2)cc2c1cnn2C(C)C
Procedure, shortened: as §1

[9] = compound: CCN(CC)Cc1ccc2cc(COC(=O)Nc3ccc(C(=O)NO)cc3)ccc2c1 [givinostat]
Procedure, shortened: as §1

[10] = compound: CCN(CCCOc1ccc2c(Nc3cc(CC(=O)Nc4cccc(F)c4)[nH]n3)ncnc2c1)CCOP(=O)(O)O [barasertib]
Procedure, shortened: as §1

[11] = compound: CC[C@@H]1C(=O)N(C)c2cnc(Nc3ccc(C(=O)NC4CCN(C)CC4)cc3OC)nc2N1C1CCCC1
Procedure, shortened: as §1

[12] = compound: CC[C@@H]1C(=O)N(C)c2cnc(Nc3ccc(C(=O)N[C@H]4CC[C@H](N5CCN(CC6CC6)CC5)CC4)cc3OC)nc2N1C(C)C [volasertib]
Procedure, shortened: as §1

[13] = compound: CC[C@H](C)N1C=C(C2=C(C=C(C=C21)C3=CN=C(C=C3)N4CCNCC4)C(=O)NCC5=C(C=C(NC5=O)C)C)C
Procedure, shortened: as §1

[14] = compound: CC[C@H](C)[C@@H](C(=O)N[C@@H]([C@@H](C)O)C(=O)N[C@@H](CC(C)C)C(=O)[C@]1(CO1)C)NC(=O)[C@H]([C@@H](C)CC)N(C)C(=O)C [epoxomicin]
Procedure, shortened: as §1

[15] = compound: CCn1c(C(=O)N(C2CC2)C2CC2)cc2c3c(ncn3C)c(Nc3cc(C)n(C)n3)nc21
Procedure, shortened: as §1

[16] = compound: CCn1cc(-c2ccnc3[nH]c(-c4cccc(CN(C)C)c4)cc23)c(-c2ccc(NC(=O)N(C)C)cc2)n1
Procedure, shortened: as §1

[17] = compound: CN(C)CC(=O)Nc1ccc2[nH]c(=O)c3ccccc3c2c1
Procedure, shortened: as §1

[18] = compound: CN(CCOC1=CC=C(C=C1)C[C@H]2C(=O)NC(=O)S2)C3=CC=CC=N3 (racemic) [rosiglitazone]
Procedure, shortened: as §1

[19] = compound: CN1C2=C(C3=C1C(=O)N(N=C3)CC4=CC(=CC=C4)N)SC(=C2)S(=O)C
Procedure, shortened: as §1

[20] = compound: CN1CCC(CNc2ccc3ncc(-c4cccc(OC(F)(F)F)c4)n3n2)CC1
Procedure, shortened: as §1

Measured: log2 fold change

PPP4R3B (UniProt Q5MIZ7)
Sequence of UniProt Q5MIZ7 (Q5MIZ7 whole entry, looked up): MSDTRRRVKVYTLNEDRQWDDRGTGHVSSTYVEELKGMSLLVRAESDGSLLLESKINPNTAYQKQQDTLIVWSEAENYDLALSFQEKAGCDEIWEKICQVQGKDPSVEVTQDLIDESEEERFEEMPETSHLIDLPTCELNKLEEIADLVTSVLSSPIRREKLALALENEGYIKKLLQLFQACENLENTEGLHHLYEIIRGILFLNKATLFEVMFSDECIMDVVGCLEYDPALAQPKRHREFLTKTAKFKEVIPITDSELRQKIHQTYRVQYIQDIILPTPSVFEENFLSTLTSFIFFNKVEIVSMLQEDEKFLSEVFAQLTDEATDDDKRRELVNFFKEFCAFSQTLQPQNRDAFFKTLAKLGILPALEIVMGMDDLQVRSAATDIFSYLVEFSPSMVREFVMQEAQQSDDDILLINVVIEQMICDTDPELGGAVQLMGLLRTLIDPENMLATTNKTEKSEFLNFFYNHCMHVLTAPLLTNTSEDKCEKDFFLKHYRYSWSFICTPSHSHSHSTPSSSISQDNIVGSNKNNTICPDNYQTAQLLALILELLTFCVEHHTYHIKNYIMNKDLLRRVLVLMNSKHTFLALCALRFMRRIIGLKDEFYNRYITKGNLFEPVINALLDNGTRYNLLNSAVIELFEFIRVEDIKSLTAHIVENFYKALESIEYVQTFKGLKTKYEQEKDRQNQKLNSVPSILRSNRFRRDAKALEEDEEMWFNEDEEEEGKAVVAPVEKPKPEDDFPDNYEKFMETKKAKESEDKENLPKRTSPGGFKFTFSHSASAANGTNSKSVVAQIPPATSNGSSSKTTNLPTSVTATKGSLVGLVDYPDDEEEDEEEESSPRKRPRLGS
active: [12] -0.284
inactive: [1] 0.006 | [2] 0.014 | [3] 0.008 | [4] 0.024 | [5] -0.063 | [6] 0.017 | [7] 0.009 | [8] -0.017 | [9] 0.049 | [10] 0.029 | [11] -0.052 | [13] 0.05 | [14] -0.011 | [15] -0.03 | [16] -0.074 | [17] -0.001 | [18] 0.06 | [19] -0.074 | [20] -0.15

PDS5A (UniProt Q29RF7)
Sequence of UniProt Q29RF7 (Q29RF7 whole entry, looked up): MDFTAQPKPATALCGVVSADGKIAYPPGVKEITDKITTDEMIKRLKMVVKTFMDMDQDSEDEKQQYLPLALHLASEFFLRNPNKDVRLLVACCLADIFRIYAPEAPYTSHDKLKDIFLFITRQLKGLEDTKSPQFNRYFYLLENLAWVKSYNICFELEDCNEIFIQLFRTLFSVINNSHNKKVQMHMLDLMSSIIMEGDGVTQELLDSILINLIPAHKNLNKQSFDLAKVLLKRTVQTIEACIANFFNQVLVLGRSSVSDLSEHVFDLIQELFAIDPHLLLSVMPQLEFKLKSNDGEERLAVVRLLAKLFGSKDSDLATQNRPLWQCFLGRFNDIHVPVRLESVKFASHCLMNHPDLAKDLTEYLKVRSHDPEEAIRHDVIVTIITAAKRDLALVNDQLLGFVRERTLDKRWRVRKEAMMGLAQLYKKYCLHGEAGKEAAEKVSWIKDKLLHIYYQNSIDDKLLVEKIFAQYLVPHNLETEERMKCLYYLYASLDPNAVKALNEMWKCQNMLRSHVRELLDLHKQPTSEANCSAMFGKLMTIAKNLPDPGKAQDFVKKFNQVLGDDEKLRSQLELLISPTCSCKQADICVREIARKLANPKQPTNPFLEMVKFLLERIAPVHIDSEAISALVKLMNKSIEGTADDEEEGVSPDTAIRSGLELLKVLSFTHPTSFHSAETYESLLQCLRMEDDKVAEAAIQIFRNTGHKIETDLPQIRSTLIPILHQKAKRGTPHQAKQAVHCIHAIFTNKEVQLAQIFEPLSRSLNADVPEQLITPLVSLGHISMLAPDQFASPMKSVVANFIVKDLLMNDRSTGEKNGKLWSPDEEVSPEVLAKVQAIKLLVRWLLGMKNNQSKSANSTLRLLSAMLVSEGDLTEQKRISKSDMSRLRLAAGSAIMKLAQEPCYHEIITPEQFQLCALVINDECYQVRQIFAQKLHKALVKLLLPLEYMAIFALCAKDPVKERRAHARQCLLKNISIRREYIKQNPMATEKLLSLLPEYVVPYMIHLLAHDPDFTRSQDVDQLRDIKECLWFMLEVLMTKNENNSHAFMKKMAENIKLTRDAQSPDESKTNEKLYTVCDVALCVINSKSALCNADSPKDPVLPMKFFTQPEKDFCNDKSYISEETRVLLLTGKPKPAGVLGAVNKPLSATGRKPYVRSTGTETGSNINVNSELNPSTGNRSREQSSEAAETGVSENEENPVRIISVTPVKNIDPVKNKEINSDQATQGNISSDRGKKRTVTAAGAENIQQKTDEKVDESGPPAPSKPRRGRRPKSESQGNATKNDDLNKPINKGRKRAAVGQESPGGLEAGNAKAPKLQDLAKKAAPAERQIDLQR
inactive: [1] 0.093 | [2] -0.109 | [3] 0.012 | [4] 0.12 | [5] 0.057 | [6] 0.143 | [7] 0.294 | [8] 0 | [9] 0.208 | [10] 0.275 | [11] -0.213 | [12] -0.447 | [13] 0.137 | [14] 0.29 | [15] -0.086 | [16] 0.012 | [17] -0.107 | [18] 0.246 | [19] 0.042 | [20] -0.203

POLR2D (UniProt O15514)
inactive: [1] -0.022 | [2] -0.005 | [3] 0.002 | [4] 0.004 | [5] 0.027 | [6] 0.046 | [7] -0.006 | [8] -0.014 | [9] -0.267 | [10] -0.031 | [11] 0.206 | [12] 0.135 | [13] -0.017 | [14] 0.17 | [15] 0.11 | [16] 0.043 | [17] -0.02 | [18] -0.02 | [19] -0.101 | [20] 0.056

POLR2B (UniProt P30876)
inactive: [1] 0.009 | [2] -0.044 | [3] 0.041 | [4] 0.016 | [5] 0.054 | [6] 0.006 | [7] 0.041 | [8] 0.005 | [9] -0.005 | [10] 0.008 | [11] 0.064 | [12] -0.128 | [13] -0.018 | [14] -0.008 | [15] -0.046 | [16] 0.023 | [17] -0.015 | [18] 0.037 | [19] 0.03 | [20] 0.031

PEX16 isoform 2 (UniProt Q9Y5Y5)
Sequence of UniProt Q9Y5Y5 (Q9Y5Y5 whole entry, looked up): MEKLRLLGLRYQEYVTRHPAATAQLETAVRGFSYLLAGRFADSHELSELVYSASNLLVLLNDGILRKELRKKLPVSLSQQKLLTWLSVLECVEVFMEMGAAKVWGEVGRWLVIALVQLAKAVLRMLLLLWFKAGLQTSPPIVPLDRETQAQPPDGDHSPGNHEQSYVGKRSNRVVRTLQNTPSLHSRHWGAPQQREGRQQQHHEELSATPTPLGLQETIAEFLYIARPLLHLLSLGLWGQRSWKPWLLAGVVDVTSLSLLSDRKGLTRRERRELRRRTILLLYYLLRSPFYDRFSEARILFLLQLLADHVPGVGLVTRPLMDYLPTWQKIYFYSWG
inactive: [1] 0.017 | [2] 0.038 | [3] 0.083 | [4] 0.146 | [5] -0.033 | [6] 0.071 | [7] 0.089 | [8] -0.07 | [9] 0.006 | [10] -0.007 | [11] -0.065 | [12] -0.138 | [13] -0.013 | [14] -0.024 | [15] -0.041 | [16] 0.033 | [17] 0.013 | [18] 0.062 | [19] -0.127 | [20] -0.124

PRKACB isoform 2 (UniProt P22694)
inactive: [1] -0.014 | [2] 0.015 | [3] 0.011 | [4] 0.077 | [5] 0.059 | [6] -0.007 | [7] 0.031 | [8] -0.129 | [9] -0.024 | [10] 0.036 | [11] -0.025 | [12] -0.031 | [13] 0.004 | [14] -0.033 | [15] 0.008 | [16] -0.009 | [17] -0.048 | [18] 0.025 | [19] -0.042 | [20] -0.022

PNPLA8 (UniProt Q9NP80)
Sequence of UniProt Q9NP80 (Q9NP80 whole entry, looked up): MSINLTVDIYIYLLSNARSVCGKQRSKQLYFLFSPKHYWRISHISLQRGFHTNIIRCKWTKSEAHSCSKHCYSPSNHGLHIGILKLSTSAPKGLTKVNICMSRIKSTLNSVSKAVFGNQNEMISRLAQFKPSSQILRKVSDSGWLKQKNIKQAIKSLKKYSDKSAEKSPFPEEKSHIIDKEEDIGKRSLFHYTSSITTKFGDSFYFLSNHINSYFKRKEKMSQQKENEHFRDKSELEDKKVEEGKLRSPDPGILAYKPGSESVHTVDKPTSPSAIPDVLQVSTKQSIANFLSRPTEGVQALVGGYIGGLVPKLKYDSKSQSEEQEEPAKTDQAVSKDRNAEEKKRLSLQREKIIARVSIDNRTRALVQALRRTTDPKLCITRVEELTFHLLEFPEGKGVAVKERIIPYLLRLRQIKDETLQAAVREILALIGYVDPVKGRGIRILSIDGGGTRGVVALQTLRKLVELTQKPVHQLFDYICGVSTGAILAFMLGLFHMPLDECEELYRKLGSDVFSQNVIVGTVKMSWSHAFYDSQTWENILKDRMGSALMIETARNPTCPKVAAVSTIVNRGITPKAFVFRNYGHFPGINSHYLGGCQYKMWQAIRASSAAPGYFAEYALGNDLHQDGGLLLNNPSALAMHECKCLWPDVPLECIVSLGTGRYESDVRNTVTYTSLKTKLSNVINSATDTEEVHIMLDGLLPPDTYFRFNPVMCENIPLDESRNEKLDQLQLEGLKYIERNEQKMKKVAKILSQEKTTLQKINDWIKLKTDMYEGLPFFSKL
active: [20] -0.262
inactive: [1] 0.001 | [2] 0.026 | [3] 0.007 | [4] -0.027 | [5] 0.041 | [6] -0.002 | [7] -0.005 | [8] 0.084 | [9] 0.067 | [10] 0.066 | [11] -0.048 | [12] -0.184 | [13] -0.07 | [14] 0.112 | [15] -0.01 | [16] -0.07 | [17] 0.029 | [18] 0.069 | [19] 0.003

PRKAB1 (UniProt Q9Y478)
Sequence of UniProt Q9Y478 (Q9Y478 whole entry, looked up): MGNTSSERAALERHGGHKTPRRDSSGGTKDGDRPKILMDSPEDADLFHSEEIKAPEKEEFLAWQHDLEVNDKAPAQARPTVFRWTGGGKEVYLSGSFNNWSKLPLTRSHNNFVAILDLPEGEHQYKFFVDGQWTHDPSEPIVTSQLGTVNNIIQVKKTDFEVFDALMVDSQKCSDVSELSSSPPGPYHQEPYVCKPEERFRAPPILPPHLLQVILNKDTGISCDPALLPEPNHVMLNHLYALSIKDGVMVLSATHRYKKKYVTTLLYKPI
active: [12] -0.418
inactive: [1] -0.055 | [2] 0.026 | [3] 0.022 | [4] 0.01 | [5] -0.002 | [6] 0.031 | [7] 0.017 | [8] 0.109 | [9] 0.08 | [10] 0.026 | [11] -0.079 | [13] 0.045 | [14] 0.055 | [15] -0.05 | [16] -0.018 | [17] 0.022 | [18] -0.002 | [19] -0.026 | [20] -0.155
